# Experimental data: PubChem BioAssay
# Tested on: Fibrinogen (Alexa647-labelled)
# Experiment: fibrinogen binders on compound microarrays, profiling panel, artefact control for SMM control-protein annotation, biochemical, small-molecule microarray, 635/667 nm fluorescence (AID 1131);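 further: z-score merges 667 nm fluorescence with per-spot signal-to-noise over triplicate slides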
# Conditions: fibrinogen-A647 binding fluorescence, higher = more signal
row,SMILES,composite z-score
1,C=CCNC(=O)[C@@H]1[C@H]2C(=O)O[C@H](c3ccccc3)[C@H](c3ccccc3)N2[C@H](c2ccc(OCCO)cc2)[C@@]12C(=O)N(C(=O)OCCOC)c1ccccc12,0.61
2,COc1ccc(C(=O)Nc2ccc(CN3C(=O)[C@]4(O[C@H](CC(=O)N(CCO)Cc5ccccc5)[C@@H]([Si](C)(C)c5ccc(OC)cc5)[C@@H]4C)c4ccccc43)cc2)cc1,0.375
3,COC(=O)Cn1c(C(=O)N(C)C)cc2c1C[C@H]1CN(C(=O)c3ccccc3)[C@@](Cc3ccccc3)(C(=O)OC)[C@@H]21,-0.254
4,CO[C@H]1O[C@H](CO)[C@@H](OC(=O)Nc2cccc(F)c2)[C@H](OC(=O)Nc2ccc3c(c2)OCO3)[C@@H]1OC(=O)Nc1ccc2c(c1)OCO2,0.973
5,COC(=O)[C@@]1(Cc2ccc(F)cc2)[C@H]2c3cc(C(=O)N(C)C)n(Cc4cccc5ccccc45)c3C[C@H]2CN1C(=O)c1ccccc1,0.338
6,CCOC(=O)C[C@H]1[C@H](OC(=O)Cc2ccc3c(c2)OCO3)[C@@H](NC(=O)CC(C)C)c2cc(OCCCO)ccc2N1C(=O)c1ccc2ccccc2n1,0.973
7,O=C1O[C@H](c2ccccc2)[C@H](c2ccccc2)N2[C@H]1[C@@H](C(=O)N1CCN(c3ncccn3)CC1)[C@]1(C(=O)Nc3ccc(C#CC4(O)CCCCCC4)cc31)[C@H]2c1ccc(O)cc1,0.902
8,COC(=O)C[C@H]1O[C@]2(C(=O)N(C)c3ccccc32)[C@@H](C)[C@@H]1[Si](C)(C)c1ccccc1,0.794

# Target: Follistatin (Homo sapiens) (UniProt P19883)
# Experiment: follistatin binders on small-molecule microarrays, primary screen, biochemical, small-molecule microarray, 635/667 nm fluorescence (AID 1132)
# Conditions: FST binding, 635 nm fluorescence, higher = more signal
# Sequence of Follistatin (Homo sapiens) (P19883 whole entry, looked up): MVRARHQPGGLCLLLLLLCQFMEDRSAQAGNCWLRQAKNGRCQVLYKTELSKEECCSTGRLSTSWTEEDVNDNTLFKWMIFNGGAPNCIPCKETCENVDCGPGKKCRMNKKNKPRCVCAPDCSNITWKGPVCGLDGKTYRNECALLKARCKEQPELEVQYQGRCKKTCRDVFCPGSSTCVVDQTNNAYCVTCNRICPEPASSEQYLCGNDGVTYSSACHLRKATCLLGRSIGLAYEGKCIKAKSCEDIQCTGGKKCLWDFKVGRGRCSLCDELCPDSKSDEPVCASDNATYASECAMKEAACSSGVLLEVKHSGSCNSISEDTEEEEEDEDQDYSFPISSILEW
row,SMILES,composite z-score
1,CCCC[C@@H](O)C1=C(C)Cn2c(=O)n(-c3ccccc3)c(=O)n2[C@H]1CO,-0.355
2,CCOC(=O)C[C@H]1[C@H](OC(=O)c2cc3ccccc3oc2=O)[C@@H](NC(=O)Cc2ccc(OC)cc2)c2cc(OCCCO)ccc2N1C(=O)Cc1ccc(OC)cc1,0.705
3,COC(=O)C1=CC(CCCO)=CC(c2ccc(CN3CCCC3)cc2)N(C)C=C1C(=O)OC (centres undefined),0.468
4,CCOC(=O)C[C@H]1[C@H](OC(=O)c2ccc(-c3ccccc3)cc2)[C@@H](NC(=O)c2ccc(-c3ccccc3)cc2)c2cc(OCCCO)ccc2N1C(=O)c1ccccc1,0.627
5,COc1ccc(C(=O)Nc2cccc(CN3C(=O)[C@]4(O[C@H](CC(=O)N(CCO)Cc5ccccc5)[C@@H]([Si](C)(C)c5ccc(OC)cc5)[C@@H]4C)c4ccccc43)c2)cc1,0.959
6,O=C(N1CCOCC1)[C@]1(CCS(=O)(=O)c2ccccc2)N=C(c2ccc(OCCCO)cc2)O[C@@H]1c1ccccc1,1.25
7,CC(C)c1ccc(NN2C(C(O)c3ccccc3)C=CC3C(=O)N(c4ccccc4)C(=O)C32)cc1 (centres undefined),0.075
8,COc1ccc([Si](C)(C)[C@H]2[C@H](CC(=O)N3CCC[C@H]3CO)O[C@@]3(C(=O)N(C)c4c(Br)cc(C)cc43)[C@@H]2C)cc1,1.59
9,COCCCNC(=O)[C@]1(Cc2ccccc2N=[N+]=[N-])N=C(c2ccc(OCCCO)cc2)O[C@@H]1c1ccccc1,1.25
10,[N-]=[N+]=NCc1ccccc1[C@H]1OC(c2ccc(OCCCO)cc2)=N[C@@]1(Cc1ccccc1N=[N+]=[N-])C(N)=O,1.21
11,C=CC[C@]1(C(=O)NCC(O)CO)N=C(c2ccc(OCCCO)cc2)O[C@H]1c1ccccc1CN=[N+]=[N-] (some centres undefined),0.875
12,C[C@]1(C(=O)NC2CC2)c2ccccc2C(=O)N(Cc2cc(F)cc(C(F)(F)F)c2)[C@H]1c1ccc(CO)cc1,0.719
13,CC(C)N1CC=CC23O[C@@H]4/C=C\CCCOC(=O)C4[C@H]2C(=O)N(C(C)CO)[C@@H]3C1=O (some centres undefined),-0.755
14,CCOC(=O)C[C@H]1[C@H](OC(=O)c2ccccc2-c2ccccc2)[C@@H](NC(=O)CC(C)C)c2cc(OCCCO)ccc2N1C(=O)c1ccccc1,1.01
15,CN(C)CCCCNC(=O)[C@H]1C[C@H]2C(=O)N[C@@H](CCCCN(C)C)C(=O)N2[C@H]1c1ccc(O)cc1,1.19
16,CC(CO)N1C(=O)[C@@H]2[C@H]3C(=O)OCC=C[C@H]3OC23C=CCN(c2ccc4ccccc4c2)C(=O)[C@@H]13 (some centres undefined),-2.31
17,CC(C)N1C(=O)[C@@]2(Cc3ccccc31)c1ccccc1C(=O)N(Cc1ccccc1)[C@H]2c1ccc(CO)cc1,0.848
18,CCOC(=O)C1=CC[C@@H](c2ccccc2)N(S(=O)(=O)c2ccc(C)cc2)[C@@H]1C#N,0.351

row,SMILES,composite z-score
1,COc1ccc([Si](C)(C)[C@@H]2[C@@H](CC(=O)N(CCO)Cc3ccccc3)O[C@]3(C(=O)N(Cc4cccc(I)c4)c4ccccc43)[C@H]2C)cc1,1.48
2,CO[C@H]1O[C@H](CO)[C@@H](OC(=O)CCc2ccccc2)[C@@H]2OC(=O)[C@@H](Cc3ccc4ccccc4c3)C/C=C/C[C@H](Cc3ccc4ccccc4c3)C(=O)O[C@@H]12,-0.564
3,O=C1O[C@H](c2ccccc2)[C@H](c2ccccc2)N2[C@H]1[C@@H](C(=O)O)[C@]1(C(=O)Nc3ccccc31)[C@H]2c1ccc(OCCO)cc1,0.496
4,O=C1c2ccccc2[C@@]2(Cc3ccccc3N(CC(F)(F)F)C2=O)[C@H](c2ccc(CO)cc2)N1Cc1ccccc1,0.932
5,COCCCNC(=O)[C@@]1(Cc2ccccc2I)c2ccccc2C(=O)N(C2CCCCC2)[C@H]1c1ccc(CO)cc1,0.926
6,COCCOC(=O)N1C(=O)[C@@]2(c3cc(C#CC4(O)CCCCCC4)ccc31)[C@H](C(N)=O)[C@H]1C(=O)O[C@H](c3ccccc3)[C@H](c3ccccc3)N1[C@@H]2c1ccc(OCCO)cc1,1.34
7,CCCNC(=O)[C@@]1(Sc2ccc(C)cc2)CC(=O)N(Cc2cc(C(F)(F)F)cc(C(F)(F)F)c2)[C@@H]1c1ccc(CO)cc1,-0.245
8,C=C(CCCC)/C(=C/C[C@@H](OC(C)=O)c1cccc(OCCO)c1)c1cc(C(=O)OC)ccc1OC,0.705
9,Cc1cccc([C@H]2C[C@H]3C(Br)=C[C@@]2(CO)C(=O)[C@]32CO2)c1,0.39
10,CCCCN1CC=CC23O[C@@H]4/C=C\CCCOC(=O)C4[C@H]2C(=O)N(CCCCCCO)[C@@H]3C1=O (some centres undefined),-1.02
11,C=CCNC(=O)[C@@H]1[C@H]2C(=O)O[C@H](c3ccccc3)[C@H](c3ccccc3)N2[C@H](c2ccc(OCCO)cc2)[C@@]12C(=O)N(C(=O)OCCOC)c1ccccc12,1.29
12,COc1ccc(C(=O)Nc2ccc(CN3C(=O)[C@]4(O[C@H](CC(=O)N(CCO)Cc5ccccc5)[C@@H]([Si](C)(C)c5ccc(OC)cc5)[C@@H]4C)c4ccccc43)cc2)cc1,1.25
13,COC(=O)Cn1c(C(=O)N(C)C)cc2c1C[C@H]1CN(C(=O)c3ccccc3)[C@@](Cc3ccccc3)(C(=O)OC)[C@@H]21,-0.253
14,CO[C@H]1O[C@H](CO)[C@@H](OC(=O)Nc2cccc(F)c2)[C@H](OC(=O)Nc2ccc3c(c2)OCO3)[C@@H]1OC(=O)Nc1ccc2c(c1)OCO2,1.25
15,COC(=O)[C@@]1(Cc2ccc(F)cc2)[C@H]2c3cc(C(=O)N(C)C)n(Cc4cccc5ccccc45)c3C[C@H]2CN1C(=O)c1ccccc1,0.137
16,CCOC(=O)C[C@H]1[C@H](OC(=O)Cc2ccc3c(c2)OCO3)[C@@H](NC(=O)CC(C)C)c2cc(OCCCO)ccc2N1C(=O)c1ccc2ccccc2n1,1.32
17,O=C1O[C@H](c2ccccc2)[C@H](c2ccccc2)N2[C@H]1[C@@H](C(=O)N1CCN(c3ncccn3)CC1)[C@]1(C(=O)Nc3ccc(C#CC4(O)CCCCCC4)cc31)[C@H]2c1ccc(O)cc1,0.951
18,COC(=O)C[C@H]1O[C@]2(C(=O)N(C)c3ccccc32)[C@@H](C)[C@@H]1[Si](C)(C)c1ccccc1,1.05
